Experimental data: PubChem BioAssay (NCI)
Compounds without any hit were thinned out: in the full panel of roughly 83,000, 20% have a hit.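 Treatment: one concentration, 48 hours, 96-well format. Scoring: percent growth, with anything below 10 considered active.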

Assays:
Assay in all cases: NCI-60 one-dose screen, 48 h (100 = growth as untreated, 0 = no growth, -100 = all killed)
Settings in all cases: 10 µM unless noted
HCT-15 colon = test system: HCT-15 colon
SNB-19 CNS = test system: SNB-19 CNS
U251 CNS = test system: U251 CNS
PC-3 prostate = test system: PC-3 prostate
SK-MEL-5 melanoma = test system: SK-MEL-5 melanoma
UACC-62 melanoma = test system: UACC-62 melanoma
LOX IMVI melanoma = test system: LOX IMVI melanoma
SK-MEL-28 melanoma = test system: SK-MEL-28 melanoma
SK-MEL-2 melanoma = test system: SK-MEL-2 melanoma
EKVX NSCLC = test system: EKVX NSCLC
SN12C renal = test system: SN12C renal
UO-31 renal = test system: UO-31 renal
TK-10 renal = test system: TK-10 renal
ACHN renal = test system: ACHN renal
CAKI-1 renal = test system: CAKI-1 renal
CCRF-CEM leukemia = test system: CCRF-CEM leukemia
MOLT-4 leukemia = test system: MOLT-4 leukemia
SNB-75 CNS = test system: SNB-75 CNS
A498 renal = test system: A498 renal

Measured: growth

N#Cc1c(Nc2ccccc2)nn2cc(-c3nc4ccccc4s3)c(N)nc12
inactive: HCT-15 colon 71% | SNB-19 CNS 76.5% | U251 CNS 84.2% | PC-3 prostate 73.4% | SK-MEL-5 melanoma 67.6% | UACC-62 melanoma 66.8% | LOX IMVI melanoma 67.9% | SK-MEL-28 melanoma 68.7% | SK-MEL-2 melanoma 97.5% | EKVX NSCLC 71.9% | SN12C renal 89.6% | UO-31 renal 83.4% | TK-10 renal 107% | ACHN renal 59% | CAKI-1 renal 82.6% | CCRF-CEM leukemia 79.2% | MOLT-4 leukemia 93.7%

COc1cc2c(cc1[N+](=O)[O-])-c1ccc([N+](=O)[O-])cc1/C2=N\O
inactive: HCT-15 colon 87.4% | SNB-75 CNS 75.5% | SNB-19 CNS 79.4% | U251 CNS 76.8% | PC-3 prostate 73.2% | SK-MEL-5 melanoma 75.4% | UACC-62 melanoma 75.9% | LOX IMVI melanoma 67.8% | SK-MEL-28 melanoma 99.7% | SK-MEL-2 melanoma 92.6% | EKVX NSCLC 76.7% | SN12C renal 91.1% | UO-31 renal 67.6% | TK-10 renal 78.9% | ACHN renal 72.5% | CAKI-1 renal 83.4% | CCRF-CEM leukemia 78.2% | MOLT-4 leukemia 83.3%

CCCOc1nc(SCCC)nc2c1cnn2-c1ccccc1
inactive: HCT-15 colon 108% | SNB-19 CNS 103% | U251 CNS 107% | PC-3 prostate 102% | SK-MEL-5 melanoma 106% | UACC-62 melanoma 86.8% | LOX IMVI melanoma 110% | SK-MEL-28 melanoma 122% | SK-MEL-2 melanoma 86.8% | EKVX NSCLC 97.3% | SN12C renal 98.7% | UO-31 renal 91.9% | TK-10 renal 149% | ACHN renal 111% | CAKI-1 renal 105% | A498 renal 134% | CCRF-CEM leukemia 92.9% | MOLT-4 leukemia 141%
